Source: PubChem BioAssay (NCI)
About 79,000 compounds went through this panel and 15% of them were active in at least one assay; those are over-represented in the sample as a whole. A number with no mark means an inactive call. Active and inactive are the calls of the source. No stated cut-off is given here; in the data, active means growth inhibition above about 70%; inactive means the rest.

How the values were obtained:
[1] = NCI Yeast Anticancer Drug Screen. Data for the rad50 strain (AID 155);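 further: 0% = growth of vehicle-only cultures of the same strain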; conditions: S. cerevisiae rad50 strain growth inhibition, stronger effect = higher value
How it was run: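 Relative growth inhibition (compound vs vehicle) was measured in yeast with a defined repair-gene alteration.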

[2] = NCI Yeast Anticancer Drug Screen. Data for the mec2-1 strain (AID 157); conditions: S. cerevisiae mec2-1 strain, stronger effect = higher value
How it was run: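 Vehicle-treated cultures served as reference for growth inhibition of compound-exposed mec2-1 yeast.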

[3] = NCI Yeast Anticancer Drug Screen. Data for the sgs1 mgt1 strain (AID 161);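 further: 0% = growth of cultures given vehicle only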; conditions: S. cerevisiae sgs1 mgt1 strain, stronger effect = higher value
How it was run: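 Test agents were incubated with a DNA-repair-mutant yeast strain. Growth was then read and compared against vehicle-treated controls.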

[4] = NCI Yeast Anticancer Drug Screen. Data for the cln2 rad14 strain (AID 165);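 further: 0% = growth equal to vehicle treated cultures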; conditions: S. cerevisiae cln2 rad14 strain, stronger effect = higher value
How it was run: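 Each compound was tested on cln2 rad14 yeast. Inhibition of growth was calculated against vehicle-exposed controls.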

[5] = NCI Yeast Anticancer Drug Screen. Data for the bub3 strain (AID 167); conditions: S. cerevisiae bub3 mutant strain, stronger effect = higher value
How it was run: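 Screening used yeast with an engineered genetic alteration affecting cell cycle control. Compound-exposed cultures were compared with vehicle cultures, and reduced growth was taken as inhibition.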

[6] = NCI Yeast Anticancer Drug Screen. Data for the mlh1 rad18 strain (AID 175); conditions: S. cerevisiae mlh1 rad18 strain growth inhibition, stronger effect = higher value
How it was run: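 Vehicle-treated cultures served as the reference for growth inhibition in a yeast strain carrying DNA damage repair alterations exposed to each compound.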

[7] = at 5.0 µM (retest, dose inferred, filed as 0.5)
[8] = at 50.0 µM (retest, dose inferred, filed as 5.0)

Structure (SMILES)	growth inhibition [1, 7]	growth inhibition [1, 8]	growth inhibition ([1]; at 50.0 µM)	growth inhibition [2, 7]	growth inhibition [2, 8]	growth inhibition ([2]; at 50.0 µM)	growth inhibition [3, 7]	growth inhibition [3, 8]	growth inhibition ([3]; at 50.0 µM)	growth inhibition [4, 7]	growth inhibition [4, 8]	growth inhibition ([4]; at 50.0 µM)	growth inhibition [5, 7]	growth inhibition [5, 8]	growth inhibition ([5]; at 50.0 µM)	growth inhibition [6, 7]	growth inhibition [6, 8]	growth inhibition ([6]; at 50.0 µM)
COc1cc(N(CC(C)Br)CC(C)Br)ccc1N=Nc1ccccc1C(=O)O (centres undefined)	42%	96% (active)	65.2%	26%	95% (active)	29.1%	54%	95% (active)	32.4%	52%	98% (active)	78.2% (active)	52%	92% (active)	32.9%	33%	94% (active)	80.2% (active)
Cc1nnc2n1-c1ccc(Cl)cc1C(c1ccccc1)=[N+]([O-])C2	4%	0%	-16.8%	-3%	-9%	-0.7%	1%	3%	3.05%	1%	12%	64.7%	-1%	-1%	7.45%	-3%	-4%	-6.2%
CC(=N\O)/C(C)=N/O.CC(=N\O)/C(C)=N/O.CC(=N\O)/C(C)=N/O.CC(=N\O)/C(C)=N/O.[CH3-].[CH3-].[Co].[Co]	15%	25%	46.5%	8%	17%	24.6%	21%	18%	30.1%	11%	24%	2.8%	-1%	13%	-12.7%	14%	39%	63.6%
c1ccc(C[As](c2ccccc2)c2ccccc2)cc1	99% (active)	3%	99.2% (active)	99% (active)	15%	99.5% (active)	99% (active)	36%	99.5% (active)	98% (active)	-98%	99.2% (active)	99% (active)	22%	99.4% (active)	99% (active)	23%	99.2% (active)
CS(=N)(=O)CCC(N)C(=O)O (centres undefined)	-162%	-152%	11.4%	-50%	-48%	9.8%	-65%	-45%	-3.9%	-69%	-61%	18.7%	-73%	-78%	2.1%	-153%	-114%	14.6%
O=C1CN2CCCCC2CN1 (centres undefined)	-159%	-143%	-13.2%	-43%	-47%	7.9%	-59%	-56%	-2.65%	-58%	-60%	24.9%	-73%	-71%	1.8%	-137%	-114%	5.35%
O=C1C(C(Nc2ccccc2)c2ccccc2)=C([O-])c2ccccc21.O=C1C(C(Nc2ccccc2)c2ccccc2)=C([O-])c2ccccc21.[Ni+2] (centres undefined)	57%	81% (active)	63.3%	33%	55%	71% (active)	49%	80% (active)	36.6%	46%	46%	55.8%	51%	84% (active)	73.8% (active)	39%	81% (active)	63.1%
CC1=CC(=O)c2c(O)cccc2C1=O	18%	100% (active)	85.8% (active)	29%	99% (active)	90.1% (active)	19%	99% (active)	92% (active)	7%	99% (active)	90.3% (active)	23%	99% (active)	90.5% (active)	30%	98% (active)	89% (active)
CC1CCCC[N-]1.CC1CCCC[N-]1.N#C[S-].N#C[S-].[Cd] (centres undefined)	20%	87% (active)	93.2% (active)	9%	52%	66.7%	12%	36%	70.7% (active)	7%	69%	58%	10%	26%	67.7%	16%	39%	73% (active)
c1ccc([As+](c2ccccc2)(c2ccccc2)c2cccc3ccccc23)cc1	88% (active)	99% (active)	99% (active)	90% (active)	99% (active)	99.1% (active)	93% (active)	100% (active)	98.7% (active)	86% (active)	99% (active)	99% (active)	90% (active)	99% (active)	98.8% (active)	88% (active)	99% (active)	98.8% (active)
[N-]=[N+]=Nc1c([N+](=O)[O-])c(=O)n2c3c(cccc13)CCC2	46%	98% (active)	85.5% (active)	26%	99% (active)	88.8% (active)	28%	99% (active)	92.8% (active)	18%	84% (active)	90.6% (active)	37%	99% (active)	90.5% (active)	40%	98% (active)	90.2% (active)
COc1ccc([As](O[As](c2ccc(OC)cc2)c2ccc(OC)cc2)c2ccc(OC)cc2)cc1	99% (active)	99% (active)	99.2% (active)	100% (active)	100% (active)	99.6% (active)	100% (active)	100% (active)	99.5% (active)	99% (active)	99% (active)	99.4% (active)	99% (active)	99% (active)	99.4% (active)	99% (active)	99% (active)	99.5% (active)
[C-]#[O+].[C-]#[O+].[Mo].[N-]=Nc1ccc([N+](=O)[O-])cc1.[c-]1[c-][c-][cH-][c-]1	-1%	69%	93.7% (active)	-6%	55%	21.3%	2%	86% (active)	84.9% (active)	9%	26%	8.7%	-12%	71% (active)	4.95%	2%	75% (active)	79.3% (active)
